Assay outcomes from PubChem BioAssay.
This is a sample that favours compounds with a hit; in the whole collection about 2.6% have one here.
uPA generation – blocks generation of uPA at the cell surface; cell surface uPA generation assay, qHTS; Potency, µM (series often up to 38.3 µM), without a hit: at the highest dose activity change, negative = inhibition, most hits filed as inhibitors; hit rate 0.31% among 330,000; AID 540303; active = well fitted inhibition curve with a large enough effect; inconclusive = small, poorly fitted or top-dose-only effect; inactive = no such curve, though single readings can be large or run the other way; tested in mouse RAW 264.7 cells; note: potency is the fitted concentration of half-maximal effect; % is set by controls: 0 for no effect and ±100 for the full control effect; nearly all actives have a fitted effect of over 55% in size
HepG2 tox-1 – HepG2 cytotoxicity, counter-screen for TGF-b inhibitors. HepG2 CAGA-GFP viability, ATP luminescence, 18 h. Potency, µM (highest dose often 46.1 µM), inactives show top-dose activity change, negative = cytotoxicity, usual class: cytotoxic. hit rate 0.76% among 410,000; note: potency is the fitted concentration of half-maximal effect
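HepG2 CAGA-GFP cells (1000/well, DMEM with 1% FBS) received compound, then TGF-beta at 500 pg/mL final, and were incubated 18 hours at 37 degrees C. Viability was read by CellTiter-Glo luminescence. Media-only wells were set as complete cell-killing and DMSO as no toxicity.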
ATXN viability – viability counter-screen for ATXN expression inhibitors; S2 cells (HEK-293 line with an ATXN2-luciferase reporter) viability, CellTiter-Fluor protease fluorescence, 24 h; Potency, µM (series often up to 56.7 µM), actives largely listed as cytotoxic; hit rate 0.49% among 400,000; AID 651635; note: potency is the fitted concentration of half-maximal effect; nearly all actives have a fitted effect of over 40% in size
TGFb SMAD3 inh – TGF-b pathway inhibition; HepG2 CAGA-GFP TGF-b/SMAD3 reporter, GFP fluorescence, 18 h; TGF-beta stimulated, 500 pg/mL final; Potency, µM (titrated, usually from 46.1 µM), for inactives: top-dose activity, negative = inhibition, most hits filed as inhibitors; hit rate 1.2% among 410,000; AID 588855; note: potency is the fitted concentration of half-maximal effect; % is set by controls: 0 for no effect and ±100 for the full control effect; nearly all actives have a fitted effect of over 65% in size
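HEPG2 CAGA-GFP reporter cells (1000/well, DMEM with 1% FBS) received compounds, then recombinant TGF-beta at 500 pg/mL final for 18 hours at 37 degrees C. Per-cell GFP summed per well was normalised to unstimulated and stimulated DMSO controls before curve fitting.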
Giardia kill – kills Giardia lamblia; activity change, % at 7.66 µM, hits read low; hit rate 0.15% among 340,000; AID 540267; Giardia lamblia trophozoite viability; in the data active = activity change below about -80%; inconclusive = between about -30% and that limit;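 note: parasites exposed to compound for two days anaerobically before the ATP read; % is set by controls: 0 for no effect and ±100 for the full control effect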
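Trophozoites 100 cells/well + cpd; 48 hrs, 37 deg C, anaerobic. ATPLite 1-Step added, 15-30 min RT, luminescence read (ATP-based viability).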
ATXN2 expr inh – ATXN2 expression inhibition | hit rate 0.72% among 360,000 | HEK-293 ATXN2-luciferase reporter, luminescence, 24 h | Potency, µM (top dose mostly 57 µM), for inactives: at the highest dose activity change, negative = inhibition, most hits filed as inhibitors; note: potency is the fitted concentration of half-maximal effect; % is set by controls: 0 for no effect and ±100 for the full control effect; nearly all actives have a fitted effect of over 55% in size
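ATXN2-luciferase reporter cells (luciferase flanked by upstream and downstream ATXN2 gene portions) were treated 24 h at 37 °C with compounds at up to 57 uM. SteadyGlo luminescence gave expression; GF-AFC fluorescence gave viability.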
TGFb confirm – confirmation of TGF-b signaling inhibitors in HepG2 reporter cells; shares compounds with TGFb SMAD3 inh; Potency, µM (series often up to 46.1 µM), for inactives: at the top dose activity, negative = inhibition, actives largely listed as inhibitors; hit rate 63% among 1,600; HepG2 CAGA-GFP TGF-b reporter, GFP fluorescence, 18 h; cells stimulated with TGF-beta, 500 pg/mL; note: potency is the fitted concentration of half-maximal effect; % is set by controls: 0 for no effect and ±100 for the full control effect; nearly all actives have a fitted effect of over 65% in size
HepG2 tox-2 – toxic to HepG2 cells in TGF-b counterscreen | shares compounds with TGFb SMAD3 inh | HepG2 CAGA-GFP viability, ATP luminescence, 18 h; cells stimulated with TGF-beta, 500 pg/mL | Potency, µM (series often up to 46.1 µM), without a hit: at the top dose activity, negative = cytotoxicity, actives largely listed as inhibitors | hit rate 27% among 1,600 | AID 720535; note: potency is the fitted concentration of half-maximal effect; % is set by controls: 0 for no effect and ±100 for the full control effect; nearly all actives have a fitted effect of over 70% in size
CCL64 TGFb inh – TGF-b inhibition, CCL64 orthogonal assay; shares compounds with TGFb SMAD3 inh; CCL64 CAGA-GFP reporter, TGF-b stimulated, GFP fluorescence, 18 h; Potency, µM (top dose mostly 46.1 µM), inactives show at the top dose activity, negative = inhibition, actives largely listed as inhibitors; hit rate 41% among 1,600; AID 720536; note: potency is the fitted concentration of half-maximal effect; nearly all actives have a fitted effect of over 65% in size
TGFb COP inh – validation of TGF-b inhibitors in HepG2 COP promoter reporter. shares compounds with TGFb SMAD3 inh. HepG2 COP-GFP TGF-b reporter, GFP fluorescence, 18 h; cells stimulated by added recombinant TGF-beta. Potency, µM (top dose mostly 46.1 µM), without a hit: at the top dose activity, negative = inhibition, most hits filed as inhibitors. hit rate 3% among 1,600; note: potency is the fitted concentration of half-maximal effect; nearly all actives have a fitted effect of over 70% in size
The depositor's hits bear a star. Unless noted, calls come from the whole dose curve; as a rule, active = well fitted curve in the direction sought with a large enough effect; inconclusive = small, poorly fitted or top-dose-only effect, or another doubt; inactive = no such curve, though single readings can be large; an effect the other way counts as inactive or inconclusive.

Results for COc1ccc(NC(=O)c2ccc3c(=O)n4nc(Nc5ccccc5C)sc4nc3c2)cc1 ?
HepG2 tox-1: -2%; TGFb SMAD3 inh: -1%

Results for O=C(COC(=O)c1c2c(nc3ccccc13)/C(=C\c1cccs1)CCC2)Nc1ccccc1 ?
uPA generation: 0%; HepG2 tox-1: -4%; ATXN viability: inactive; TGFb SMAD3 inh: 11µM*; Giardia kill: -16; ATXN2 expr inh: -23%; TGFb confirm: inconclusive; HepG2 tox-2: inconclusive; CCL64 TGFb inh: inconclusive; TGFb COP inh: 39%

Results for O=C(Nc1c(Cl)ccc2nsnc12)c1ccc([N+](=O)[O-])o1 ?
uPA generation: inconclusive; HepG2 tox-1: 13µM*; ATXN viability: inactive; TGFb SMAD3 inh: 10µM*; Giardia kill: -87*; ATXN2 expr inh: -12%; TGFb confirm: 8.2µM*; HepG2 tox-2: inconclusive; CCL64 TGFb inh: inconclusive; TGFb COP inh: inconclusive

Results for COc1ccc2cc1Oc1cc3c(cc1OC)CC[N+](C)(C)[C@H]3Cc1ccc(cc1)Oc1c(OC)c(OC)cc3c1[C@@H](C2)[N+](C)(C)CC3 ?
ATXN viability: inactive; ATXN2 expr inh: 6%

How did O=C(c1ccc(CSc2nc3ccncc3[nH]2)cc1)N1CCN(c2cccc(Cl)c2)CC1 do in these assays?
uPA generation: inconclusive; HepG2 tox-1: -45%; ATXN viability: inconclusive; TGFb SMAD3 inh: 7.9µM*; Giardia kill: 0; ATXN2 expr inh: inconclusive; TGFb confirm: 16µM*; HepG2 tox-2: inconclusive; CCL64 TGFb inh: inconclusive; TGFb COP inh: 12%

How did CC1(C)Cc2ccccc2C2=NNC(=O)C2=N1 do in these assays?
uPA generation: -8%; HepG2 tox-1: -89%; ATXN viability: inconclusive; TGFb SMAD3 inh: 3.2µM*; Giardia kill: 13; ATXN2 expr inh: inconclusive; TGFb confirm: 4.6µM*; HepG2 tox-2: 7.3µM*; CCL64 TGFb inh: inconclusive; TGFb COP inh: 12µM*

What do the screens show for `O=C(OC(C(=O)Nc1cc(Cl)cc(Cl)c1)c1ccccc1)C1=COCCO1` (stereo not drawn)?
uPA generation: -4%; HepG2 tox-1: -14%; ATXN viability: inconclusive; TGFb SMAD3 inh: 16µM*; Giardia kill: 0; ATXN2 expr inh: -12%; TGFb confirm: inconclusive; HepG2 tox-2: inconclusive; CCL64 TGFb inh: 18µM*; TGFb COP inh: 43%

Results for O=C(Nc1ccc(N2CCN(C(=O)c3ccccc3)CC2)cc1)c1ccc([N+](=O)[O-])o1 ?
uPA generation: inconclusive; HepG2 tox-1: 13µM*; ATXN viability: inconclusive; TGFb SMAD3 inh: 5.6µM*; Giardia kill: -100*; TGFb confirm: 7.3µM*; HepG2 tox-2: 23µM*; CCL64 TGFb inh: inconclusive; TGFb COP inh: -21%

Results for Cc1cccc2sc(N(CCCN(C)C)C(=O)c3ccco3)nc12 ?
uPA generation: -11%; HepG2 tox-1: 0%; ATXN viability: inactive; TGFb SMAD3 inh: 0%; Giardia kill: 3; ATXN2 expr inh: inconclusive

What do the screens show for `Cc1cc2nc(-c3ccc(F)cc3)c(CC(C)(C)C)n2c(C)c1Br`?
HepG2 tox-1: -33%; ATXN viability: inconclusive; TGFb SMAD3 inh: 10µM*; ATXN2 expr inh: -22%; TGFb confirm: inconclusive; HepG2 tox-2: inconclusive; CCL64 TGFb inh: inconclusive; TGFb COP inh: -3%

Results for COc1ccc(CNc2cccc3[nH]c(C(F)(F)F)nc23)cc1OC ?
uPA generation: -12%; HepG2 tox-1: -31%; TGFb SMAD3 inh: 5.6µM*; Giardia kill: 7; TGFb confirm: inconclusive; HepG2 tox-2: -4%; CCL64 TGFb inh: -21%; TGFb COP inh: -9%

How did Cc1cc(C)n(-c2nc(NCCN(C)C)c3c4c(sc3n2)CCCC4)n1 do in these assays?
uPA generation: -6%; HepG2 tox-1: 4.5µM*; ATXN viability: 22µM*; TGFb SMAD3 inh: inconclusive; Giardia kill: -2; ATXN2 expr inh: 14µM*

Results for CCOc1ccc(N(CC(=O)N/N=C/c2cc([N+](=O)[O-])ccc2Cl)S(C)(=O)=O)cc1 ?
uPA generation: -3%; HepG2 tox-1: 0%; ATXN viability: inactive; TGFb SMAD3 inh: 7.9µM*; Giardia kill: 5; ATXN2 expr inh: -15%; TGFb confirm: 15µM*; HepG2 tox-2: -3%; CCL64 TGFb inh: inconclusive; TGFb COP inh: 16%

What do the screens show for `COc1cc(/C=C/c2ccnc3ccccc23)ccc1N(C)C`?
HepG2 tox-1: -31%; TGFb SMAD3 inh: 20%

Results for CCc1cccc(NC(=O)CSc2ncc3c(n2)-c2ccccc2N(Cc2ccccc2C)S3(=O)=O)c1 ?
HepG2 tox-1: -3%; ATXN viability: inactive; TGFb SMAD3 inh: -22%; ATXN2 expr inh: -3%

How did CN(c1cccc(NC(=O)CN(c2cccc(Cl)c2)S(=O)(=O)c2ccccc2)c1)S(C)(=O)=O do in these assays?
uPA generation: -12%; HepG2 tox-1: -40%; ATXN viability: inactive; TGFb SMAD3 inh: inconclusive; Giardia kill: 8; ATXN2 expr inh: 4%; TGFb confirm: -6%; HepG2 tox-2: -28%; CCL64 TGFb inh: inconclusive; TGFb COP inh: 4%

Results for CCOc1ccc(Br)cc1S(=O)(=O)Nc1ccc(C(=O)OCC(=O)N(C)c2ccccc2)cc1 ?
uPA generation: 10%; HepG2 tox-1: 3%; ATXN viability: inactive; TGFb SMAD3 inh: 2%; Giardia kill: 2; ATXN2 expr inh: -1%

What do the screens show for `O=C1N[C@@H](c2ccccc2)COC(=O)[C@@H](Cc2ccc(F)cc2)C/C=C\C[C@@H]1CC(=O)N(CCO)Cc1ccccc1`?
uPA generation: inconclusive; HepG2 tox-1: -4%; ATXN viability: inconclusive; TGFb SMAD3 inh: 13µM*; Giardia kill: -17; ATXN2 expr inh: 0%; TGFb confirm: 16µM*; HepG2 tox-2: inconclusive; CCL64 TGFb inh: inconclusive; TGFb COP inh: 45%

How did COc1ccc(-n2ncc(N(C)n3cccc3)c(Cl)c2=O)cc1 do in these assays?
uPA generation: -7%; HepG2 tox-1: 3%; ATXN viability: inactive; TGFb SMAD3 inh: -13%; Giardia kill: -11; ATXN2 expr inh: 12%
